These results are taken from ChEMBL document CHEMBL1961873, “Compounds: GSK PKIS; Assays: Nanosyn kinase panel” (2012).

The target of experiment [1] is Tyrosine-protein kinase Fyn (Homo sapiens) (UniProt P06241). As to conditions: at 1 µM.
The target in experiment [2] is Tyrosine-protein kinase HCK (Homo sapiens) (UniProt P08631). The conditions noted are these: at 0.1 µM.
Experiment [3] has the same target. The conditions noted are these: at 1 µM.
The target of experiment [4] is Insulin-like growth factor 1 receptor (Homo sapiens) (UniProt P08069). As to conditions: at 0.1 µM.
The target is the same in experiment [5]. As to conditions: at 1 µM.
The target in experiment [6] is Insulin receptor (Homo sapiens) (UniProt P06213). As to conditions: at 0.1 µM.
The target is the same in experiment [7]. The conditions noted are these: at 1 µM.
Experiment [8] deals with Insulin receptor-related protein (Homo sapiens) (UniProt P14616). The conditions noted are these: at 0.1 µM.
Experiment [9] shares this target. The conditions noted are these: at 1 µM.
The target of experiment [10] is T1, Tyrosine-protein kinase ITK/TSK (Homo sapiens) (UniProt Q08881).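 Also: mean percent inhibition of ITK from the GSK PKIS screen.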
T1 sequence (whole entry): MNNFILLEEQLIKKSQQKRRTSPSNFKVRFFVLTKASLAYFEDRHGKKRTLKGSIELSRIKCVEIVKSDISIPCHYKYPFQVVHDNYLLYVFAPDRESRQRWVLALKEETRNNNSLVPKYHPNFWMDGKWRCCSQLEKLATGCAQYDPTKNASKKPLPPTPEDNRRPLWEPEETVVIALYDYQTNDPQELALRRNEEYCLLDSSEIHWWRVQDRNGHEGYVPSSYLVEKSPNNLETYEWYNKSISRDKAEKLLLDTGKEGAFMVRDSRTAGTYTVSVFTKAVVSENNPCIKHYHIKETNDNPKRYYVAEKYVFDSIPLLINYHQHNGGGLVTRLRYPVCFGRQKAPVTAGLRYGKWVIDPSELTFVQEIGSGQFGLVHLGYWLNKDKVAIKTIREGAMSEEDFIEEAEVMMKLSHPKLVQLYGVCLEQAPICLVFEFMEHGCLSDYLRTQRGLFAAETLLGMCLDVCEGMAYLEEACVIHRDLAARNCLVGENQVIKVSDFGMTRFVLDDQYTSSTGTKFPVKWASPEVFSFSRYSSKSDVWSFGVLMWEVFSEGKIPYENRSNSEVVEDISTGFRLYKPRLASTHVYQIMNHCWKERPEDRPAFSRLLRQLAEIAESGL
The conditions noted are these: at 0.1 µM.

Chain of Tyrosine-protein kinase HCK (Homo sapiens) (P08631 2-526 limits assumed): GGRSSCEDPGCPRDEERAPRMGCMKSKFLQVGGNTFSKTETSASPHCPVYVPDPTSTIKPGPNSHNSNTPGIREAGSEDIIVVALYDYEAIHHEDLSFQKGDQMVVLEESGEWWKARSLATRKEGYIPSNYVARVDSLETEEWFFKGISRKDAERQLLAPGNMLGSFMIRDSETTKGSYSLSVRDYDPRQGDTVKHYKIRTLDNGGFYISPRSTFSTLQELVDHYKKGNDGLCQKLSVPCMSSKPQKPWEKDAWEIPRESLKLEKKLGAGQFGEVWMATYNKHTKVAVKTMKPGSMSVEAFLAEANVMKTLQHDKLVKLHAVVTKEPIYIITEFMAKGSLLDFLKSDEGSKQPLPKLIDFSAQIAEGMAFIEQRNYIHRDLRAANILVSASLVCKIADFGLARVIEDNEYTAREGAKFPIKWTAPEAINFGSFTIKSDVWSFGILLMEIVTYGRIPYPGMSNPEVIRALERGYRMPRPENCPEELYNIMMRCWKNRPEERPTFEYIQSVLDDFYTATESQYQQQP
Chain of Insulin receptor (Homo sapiens) (P06213 28-758 limits assumed): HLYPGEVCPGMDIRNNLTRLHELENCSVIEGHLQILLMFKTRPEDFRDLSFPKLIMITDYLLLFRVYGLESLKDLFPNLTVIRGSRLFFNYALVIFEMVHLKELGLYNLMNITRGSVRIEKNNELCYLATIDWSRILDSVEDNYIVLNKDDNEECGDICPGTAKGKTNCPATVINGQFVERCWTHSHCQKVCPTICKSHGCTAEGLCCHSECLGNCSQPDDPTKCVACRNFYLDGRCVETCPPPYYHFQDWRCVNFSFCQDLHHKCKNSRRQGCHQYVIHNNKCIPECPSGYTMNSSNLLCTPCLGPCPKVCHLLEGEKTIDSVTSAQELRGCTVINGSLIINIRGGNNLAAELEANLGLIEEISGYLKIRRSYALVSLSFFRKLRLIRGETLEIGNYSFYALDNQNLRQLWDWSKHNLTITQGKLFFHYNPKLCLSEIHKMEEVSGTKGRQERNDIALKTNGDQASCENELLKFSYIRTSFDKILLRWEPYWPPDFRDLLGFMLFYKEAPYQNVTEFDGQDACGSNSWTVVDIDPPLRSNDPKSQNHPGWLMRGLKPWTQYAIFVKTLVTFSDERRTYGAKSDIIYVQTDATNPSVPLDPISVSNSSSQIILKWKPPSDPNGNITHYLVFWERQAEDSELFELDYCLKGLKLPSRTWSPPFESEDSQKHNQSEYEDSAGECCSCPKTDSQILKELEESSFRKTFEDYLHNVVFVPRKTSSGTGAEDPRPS
Chain of Insulin receptor (Homo sapiens) (P06213 763-1382 limits assumed): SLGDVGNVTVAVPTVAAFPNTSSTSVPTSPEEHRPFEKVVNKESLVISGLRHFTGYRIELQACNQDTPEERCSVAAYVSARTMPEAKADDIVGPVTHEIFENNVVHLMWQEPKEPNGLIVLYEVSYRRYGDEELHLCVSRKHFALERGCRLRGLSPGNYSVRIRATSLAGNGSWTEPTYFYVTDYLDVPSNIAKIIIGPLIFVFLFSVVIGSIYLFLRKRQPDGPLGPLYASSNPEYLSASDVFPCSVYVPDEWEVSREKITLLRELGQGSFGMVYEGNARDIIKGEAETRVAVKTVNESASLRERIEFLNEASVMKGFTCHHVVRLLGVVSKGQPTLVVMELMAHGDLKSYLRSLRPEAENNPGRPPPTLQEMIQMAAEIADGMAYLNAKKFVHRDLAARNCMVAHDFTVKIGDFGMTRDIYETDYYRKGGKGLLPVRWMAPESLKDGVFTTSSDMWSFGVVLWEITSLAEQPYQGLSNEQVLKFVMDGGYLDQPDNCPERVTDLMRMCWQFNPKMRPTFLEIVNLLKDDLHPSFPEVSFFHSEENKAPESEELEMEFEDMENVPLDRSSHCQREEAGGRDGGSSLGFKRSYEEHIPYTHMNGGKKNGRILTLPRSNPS
Chain of Insulin receptor-related protein (Homo sapiens) (P14616 27-742 limits assumed): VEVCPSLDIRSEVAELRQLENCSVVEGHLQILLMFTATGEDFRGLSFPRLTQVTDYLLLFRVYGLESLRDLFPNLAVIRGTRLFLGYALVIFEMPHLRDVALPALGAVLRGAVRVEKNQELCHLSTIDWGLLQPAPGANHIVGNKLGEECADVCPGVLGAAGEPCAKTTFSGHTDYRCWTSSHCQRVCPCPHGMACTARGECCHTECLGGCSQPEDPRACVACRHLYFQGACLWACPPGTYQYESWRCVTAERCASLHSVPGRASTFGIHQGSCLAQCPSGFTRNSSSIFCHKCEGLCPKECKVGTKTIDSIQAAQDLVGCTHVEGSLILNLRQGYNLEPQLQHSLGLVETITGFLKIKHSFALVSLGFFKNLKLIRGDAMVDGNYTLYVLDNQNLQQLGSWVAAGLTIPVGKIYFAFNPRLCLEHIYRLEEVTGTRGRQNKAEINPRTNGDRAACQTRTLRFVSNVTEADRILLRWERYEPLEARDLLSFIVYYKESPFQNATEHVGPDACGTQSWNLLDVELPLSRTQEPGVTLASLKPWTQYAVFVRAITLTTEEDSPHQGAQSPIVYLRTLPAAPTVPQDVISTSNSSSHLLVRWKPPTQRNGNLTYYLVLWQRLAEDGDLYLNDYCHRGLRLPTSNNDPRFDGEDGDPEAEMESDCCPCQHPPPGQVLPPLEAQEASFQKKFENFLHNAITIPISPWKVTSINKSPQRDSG
Chain of Insulin receptor-related protein (Homo sapiens) (P14616 747-1297 limits assumed): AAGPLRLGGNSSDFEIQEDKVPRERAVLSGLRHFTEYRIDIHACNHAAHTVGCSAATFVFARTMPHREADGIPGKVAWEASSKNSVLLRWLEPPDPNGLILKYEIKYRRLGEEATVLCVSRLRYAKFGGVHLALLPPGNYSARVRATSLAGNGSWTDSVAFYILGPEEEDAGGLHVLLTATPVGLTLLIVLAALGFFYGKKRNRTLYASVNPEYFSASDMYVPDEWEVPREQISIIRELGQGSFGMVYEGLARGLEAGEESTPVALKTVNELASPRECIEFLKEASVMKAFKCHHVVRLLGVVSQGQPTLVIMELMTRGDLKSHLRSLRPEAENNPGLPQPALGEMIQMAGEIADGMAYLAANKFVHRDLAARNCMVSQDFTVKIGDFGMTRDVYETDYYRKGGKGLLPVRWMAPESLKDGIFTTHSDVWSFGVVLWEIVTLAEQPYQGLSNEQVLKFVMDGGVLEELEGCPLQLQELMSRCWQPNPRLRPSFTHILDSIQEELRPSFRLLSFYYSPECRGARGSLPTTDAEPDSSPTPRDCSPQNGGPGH
Chain of Insulin-like growth factor 1 receptor (Homo sapiens) (P08069 31-736 limits assumed): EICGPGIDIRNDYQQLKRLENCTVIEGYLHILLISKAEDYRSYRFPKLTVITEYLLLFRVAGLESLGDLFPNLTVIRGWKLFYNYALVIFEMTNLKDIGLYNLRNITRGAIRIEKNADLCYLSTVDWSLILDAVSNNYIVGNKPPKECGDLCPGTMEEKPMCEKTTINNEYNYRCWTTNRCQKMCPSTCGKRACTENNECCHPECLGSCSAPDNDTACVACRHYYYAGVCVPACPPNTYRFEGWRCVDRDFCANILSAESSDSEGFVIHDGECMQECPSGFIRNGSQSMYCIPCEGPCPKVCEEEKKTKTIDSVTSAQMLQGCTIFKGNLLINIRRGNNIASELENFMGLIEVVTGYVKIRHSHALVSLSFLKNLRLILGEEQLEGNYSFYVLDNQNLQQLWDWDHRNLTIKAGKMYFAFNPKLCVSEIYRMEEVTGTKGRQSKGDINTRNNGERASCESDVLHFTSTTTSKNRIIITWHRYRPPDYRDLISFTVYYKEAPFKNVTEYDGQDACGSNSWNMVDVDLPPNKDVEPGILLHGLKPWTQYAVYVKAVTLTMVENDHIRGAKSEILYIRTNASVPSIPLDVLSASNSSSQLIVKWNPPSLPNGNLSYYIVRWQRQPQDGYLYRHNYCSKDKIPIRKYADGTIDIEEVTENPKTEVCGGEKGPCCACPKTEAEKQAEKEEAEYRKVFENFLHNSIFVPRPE
Chain of Insulin-like growth factor 1 receptor (Homo sapiens) (P08069 741-1367 limits assumed): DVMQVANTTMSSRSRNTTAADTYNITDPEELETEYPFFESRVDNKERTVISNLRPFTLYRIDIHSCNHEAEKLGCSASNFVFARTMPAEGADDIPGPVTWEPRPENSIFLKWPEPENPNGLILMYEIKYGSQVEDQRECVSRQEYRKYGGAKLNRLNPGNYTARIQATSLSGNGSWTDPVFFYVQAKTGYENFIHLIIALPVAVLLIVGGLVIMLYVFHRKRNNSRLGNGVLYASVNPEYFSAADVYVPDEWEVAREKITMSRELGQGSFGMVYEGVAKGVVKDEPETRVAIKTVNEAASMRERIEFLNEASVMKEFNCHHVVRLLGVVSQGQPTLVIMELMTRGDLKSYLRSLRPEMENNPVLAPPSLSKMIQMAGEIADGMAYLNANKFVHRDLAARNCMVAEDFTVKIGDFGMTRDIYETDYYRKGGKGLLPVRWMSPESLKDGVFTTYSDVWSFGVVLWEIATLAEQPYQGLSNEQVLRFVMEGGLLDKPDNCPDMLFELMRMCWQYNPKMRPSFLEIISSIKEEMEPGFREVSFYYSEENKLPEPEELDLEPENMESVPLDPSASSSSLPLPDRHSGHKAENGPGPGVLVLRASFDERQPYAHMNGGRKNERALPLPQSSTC
Chain of Tyrosine-protein kinase Fyn (Homo sapiens) (P06241 2-537 limits assumed): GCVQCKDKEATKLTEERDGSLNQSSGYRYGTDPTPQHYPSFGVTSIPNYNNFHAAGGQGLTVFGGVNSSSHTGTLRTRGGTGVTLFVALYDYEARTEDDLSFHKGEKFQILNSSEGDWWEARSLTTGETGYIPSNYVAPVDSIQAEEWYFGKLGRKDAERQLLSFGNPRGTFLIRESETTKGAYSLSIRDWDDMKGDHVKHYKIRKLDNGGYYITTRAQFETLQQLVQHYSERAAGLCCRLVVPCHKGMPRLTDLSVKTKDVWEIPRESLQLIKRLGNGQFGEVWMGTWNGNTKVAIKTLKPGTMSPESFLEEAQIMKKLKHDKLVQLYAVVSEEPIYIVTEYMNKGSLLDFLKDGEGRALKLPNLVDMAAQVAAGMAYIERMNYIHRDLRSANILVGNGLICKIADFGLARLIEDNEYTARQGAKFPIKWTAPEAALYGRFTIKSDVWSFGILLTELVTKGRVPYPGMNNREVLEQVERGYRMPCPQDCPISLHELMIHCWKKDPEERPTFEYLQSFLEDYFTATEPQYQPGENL

As a reminder, the inhibition is the drop in the measured response relative to a control, in per cent. For the compound `COc1cc2c(cc1Nc1nc(Nc3ccsc3C(N)=O)c3cc[nH]c3n1)N(C(=O)CN(C)C)CCC2`, the inhibition worked out at 6.09% in experiment [1]; 14% in [2]; 16.6% in [3]; 99.3% in [4]; 101% in experiment [5]; 102% in [6]. Besides, the inhibition was 99.9% in [7], 95.7% in experiment [8], 97.3% in experiment [9] and -1.24% in experiment [10].
As for `NS(=O)(=O)c1ccc(-c2ccc3c(NC(=O)C4CC4)n[nH]c3c2)cc1`, the inhibition in [1] is 2.42%; in experiment [2], 4.22%; in [3], 9.28%; in experiment [4] it was 0.89%; in experiment [5], 1.61%; in [6] it was 1.23%. Further, the inhibition in [7] was found to be 2.43%; in experiment [8], 3.82%; in experiment [9] it was 2.73%; in experiment [10], 1.9%.
Turning to `NC(=O)c1sc(-n2cnc3cc(C(F)(F)F)ccc32)cc1OCc1ccccc1Br`, the inhibition in experiment [1] was 7.58%; in experiment [2], 2.82%; in experiment [3] it was 0.29%; in [4] it was -2.64%; in experiment [5], 0.95%; in experiment [6], 0.33%. Besides, the inhibition is 1.77% in experiment [7], 1.13% in experiment [8], -0.33% in experiment [9] and -0.64% in [10].
For `CCn1c(-c2nonc2N)nc2c(C#CC(C)(C)O)nc(O[C@@H](CN)c3ccccc3)cc21`, the inhibition was 25% in experiment [1]; 0.41% in experiment [2]; 14.1% in experiment [3]; -2.18% in experiment [4]; -0.35% in [5]; 1.17% in experiment [6]. For the same compound, the inhibition in [7] is 1.91%; in experiment [8] it was -1.87%; in experiment [9] it was -2.16%; in experiment [10], 0.11%.
Regarding `Nc1nonc1-c1nc2cnccc2n1C1CCCCC1`, the inhibition in experiment [1] was 4.39%; in [2] it was -1%; in experiment [3] it was 0.66%; in experiment [4] it was -3.43%; in [5], -0.98%; in [6], -0.54%. The inhibition in experiment [7] is -0.22%; in [8] it was -2.35%; in experiment [9], -3.62%; in experiment [10] it was -0.34%.
With `CCn1c(-c2nonc2N)nc2c(C#CC(C)(C)O)ncc(OCC3CCNCC3)c21`, the inhibition in experiment [1] is 2.15%; in experiment [2] it was 2.07%; in [3], 5.41%; in experiment [4], -3.92%; in experiment [5], -4.46%; in [6], 2.75%. Moreover, the inhibition is 1.72% in experiment [7], 2.1% in experiment [8], 2.17% in experiment [9] and -2.28% in experiment [10].
Turning to `COc1cc(C=NNc2ncnc3c2cnn3Cc2ccccc2)ccc1O`, the inhibition was 4.87% in experiment [1]; 3.29% in experiment [2]; 33.7% in experiment [3]; -3.54% in experiment [4]; -1.6% in experiment [5]; -3.1% in [6]. Moreover, the inhibition in experiment [8] is -3.04%; in experiment [9] it was -4.41%; in experiment [10], -1.61%.
For `COc1cccc(-n2ncc3c(N/N=C/c4ccncc4)ncnc32)c1`, the inhibition was 73.8% in experiment [1]; 15.7% in [2]; 59.2% in experiment [3]; 4.62% in experiment [4]; 4.88% in [5]; 6.46% in experiment [6]. The inhibition amounted to 7.36% in experiment [7], 1.64% in [8], 5.33% in [9] and 1.63% in [10].
`Fc1ccc(-c2ncn(C3CCNCC3)c2-c2ccnc(Oc3ccccc3)n2)cc1`: the inhibition is -3.36% in experiment [1]; 2.11% in [2]; 1.98% in [3]; -4.15% in experiment [5]; 2.42% in [6]; 3.05% in [7]. For the same compound, the results for the inhibition in [8], in experiment [9] and in experiment [10] were 0.57%, 0.22% and -3.91%, respectively.
On to `CCn1c(-c2nonc2N)nc2c(C#CC(C)(C)O)ncc(OC[C@@H]3CCCN3)c21`, for which the inhibition is 1.07% in experiment [1]; -1.1% in [2]; 1% in experiment [3]; -4.88% in experiment [4]; 0.19% in [5]; 0.85% in [6]. Also, the inhibition was -1.35% in experiment [7], -1.3% in experiment [8], -0.44% in experiment [9] and -1.58% in experiment [10].
Take `COc1cccc(COc2cc(-n3cnc4ccccc43)sc2C(N)=O)c1`: the inhibition in experiment [1] is 2.15%; in experiment [2], -1.32%; in experiment [3], -0.98%; in experiment [4], -3.85%; in experiment [5], -1.64%; in experiment [6], -3.2%. Also, the inhibition in experiment [7] was 0.19%; in experiment [8], -0.6%; in experiment [9], -1.17%; in experiment [10], -2.19%.
As for `CCn1c(-c2nonc2N)nc2c(C#CCN)ncc(OCCCN)c21`, the inhibition in experiment [1] was -1.61%; in experiment [2] it was 0.79%; in [3], -3.58%; in [4] it was -5.07%; in [5], -6.11%; in [6], -5.48%. Moreover, the inhibition in experiment [7] was -4.01%; in [8], -0.39%; in [9] it was 0.07%; in experiment [10], 0.2%.
As for `Cc1cc(-c2ccco2)cc(C)c1/C=C/c1cncc(-c2nn[nH]n2)c1`, the inhibition was 1.98% in experiment [1]; 1.62% in experiment [2]; 3.34% in experiment [3]; -1.5% in [4]; 1.06% in [5]; 0.61% in experiment [6]. Also, the inhibition in [7] is 0.42%; in experiment [8], 1.36%; in experiment [9], -0.21%; in experiment [10], -0.49%.
For the compound `NS(=O)(=O)c1ccc(N/C=C2\C(=O)Nc3ccc4ncsc4c32)cc1`, the inhibition was 9.66% in experiment [1]; 9.53% in [2]; 28.9% in experiment [3]; 16% in [4]; 19.4% in experiment [5]; 0.99% in experiment [6]. Further, the inhibition in experiment [7] was found to be 11.7%; in experiment [8] it was 0.69%; in [9], 4.17%; in experiment [10], 1.17%.
